# In article PMC11062922 (Nature Chemical Biology, 2023):
# Where two headings read alike, the source gives them in different places.
# Experiments:
# Set-up in all cases: species or system human, MV4-11 + K-562 + COLO205 + SK-N-BE2 + OVCAR-8
# [1] = tested on: PDGFRB; conditions: read-out: apparent Kd, n = 1
# [2] = tested on: CDC42BPA; conditions: read-out: apparent Kd, n = 1
# [3] = tested on: CDC42BPG; conditions: read-out: apparent Kd, n = 1
# [4] = tested on: PRKG1; conditions: read-out: apparent Kd, n = 1
# [5] = tested on: ROCK1; conditions: read-out: apparent Kd, compound concentrations: 100 nM and 1000 nM (sheet 'Samples'), n = 1
# [6] = tested on: AXL; conditions: read-out: apparent Kd, compound concentrations: 100 nM and 1000 nM (sheet 'Samples'), n = 1
# [7] = tested on: CDK2; conditions: read-out: apparent Kd, compound concentrations: 100 nM and 1000 nM (sheet 'Samples'), n = 1
# [8] = tested on: CDK5; conditions: read-out: apparent Kd; compound concentrations: 100 nM and 1000 nM (sheet 'Samples'), CATDS: 6.6467271298615597E-3; n = 1
# [9] = tested on: LYN; conditions: read-out: apparent Kd, compound concentrations: 100 nM and 1000 nM (sheet 'Samples'), n = 1
# [10] = tested on: PIK3CG; conditions: read-out: apparent Kd, compound concentrations: 100 nM and 1000 nM (sheet 'Samples'), n = 1
# [11] = tested on: TTK; conditions: read-out: apparent Kd, n = 1
# [12] = tested on: CSK; conditions: read-out: apparent Kd; compound concentrations:100 nM and 1000 nM (sheet 'Samples'); n = 1
# [13] = tested on: ULK1; conditions: read-out: apparent Kd; compound concentrations:100 nM and 1000 nM (sheet 'Samples'); n = 1
# [14] = tested on: TGFBR2; conditions: read-out: apparent Kd, n = 1
# [15] = tested on: CDK9; conditions: read-out: apparent Kd, n = 1
# [16] = tested on: MTOR; conditions: read-out: apparent Kd, n = 1
# [17] = tested on: EPHA1; conditions: read-out: apparent Kd; compound concentrations:100 nM and 1000 nM (sheet 'Samples'); n = 1
# [18] = tested on: EPHB3; conditions: read-out: apparent Kd; compound concentrations:100 nM and 1000 nM (sheet 'Samples'); n = 1
# [19] = tested on: ICK; conditions: read-out: apparent Kd, n = 1
# [20] = compound concentrations:100 nM and 1000 nM (sheet 'Samples')
structure (smiles),measurement,setting,value
CC(C)Oc1ccc2c(-c3ccnc(Nc4ccc(N5CCN(C)CC5)cc4)n3)cnn2n1 [GW696155X],potency estimated from few doses,[1]; [20],2040 nM
NCC(NC(=O)c1cc(-c2cn[nH]c2)c(-c2ccnc3[nH]ccc23)s1)c1ccccc1.NCC(NC(=O)c1cc(-c2cn[nH]c2)c(-c2ccnc3[nH]ccc23)s1)c1ccccc1.O=C(O)C(F)(F)F.O=C(O)C(F)(F)F (stereo not shown) [GSK1325775A],potency estimated from few doses,"[2]; compound concentrations: 100 nM and 1000 nM (sheet 'Samples'), CATDS: 0.12802177694120001",75.6 nM
same,potency estimated from few doses,"[3]; compound concentrations: 100 nM and 1000 nM (sheet 'Samples'), CATDS: 3.6567109546732701E-2",1070 nM
same,potency estimated from few doses,"[4]; compound concentrations: 100 nM and 1000 nM (sheet 'Samples'), CATDS: 5.9396104813121603E-2",330 nM
same,potency estimated from few doses,[5]; CATDS: 0.15957099257621499,52.4 nM
O=C(O)C(F)(F)F.O=C(O)C(F)(F)F.O=c1[nH]ccc2nc(N[C@@H]3CCCNC3)nc(Nc3ccc(S(=O)(=O)N4CCOCC4)cc3)c12.O=c1[nH]ccc2nc(N[C@@H]3CCCNC3)nc(Nc3ccc(S(=O)(=O)N4CCOCC4)cc3)c12 [GSK2177277A],potency estimated from few doses,[6]; CATDS: 1.0312125146775999E-2,251 nM
same,potency estimated from few doses,"[2]; compound concentrations: 100 nM and 1000 nM (sheet 'Samples'), CATDS: 6.6693958930569E-3",1260 nM
same,potency estimated from few doses,"[3]; compound concentrations: 100 nM and 1000 nM (sheet 'Samples'), CATDS: 1.3688403769646499E-2",119 nM
same,potency estimated from few doses,[7]; CATDS: 8.3972230361842193E-3,481 nM
same,potency estimated from few doses,[8],1280 nM
same,potency estimated from few doses,[9]; CATDS: 7.0851480794777598E-3,942 nM
same,potency estimated from few doses,"[1]; compound concentrations: 100 nM and 1000 nM (sheet 'Samples'), CATDS: 3.6594692875912202E-2",18.3 nM
same,potency estimated from few doses,[10]; CATDS: 7.6571772064284397E-3,679 nM
same,potency estimated from few doses,[5]; CATDS: 7.59809178232565E-3,700 nM
same,potency estimated from few doses,"[11]; compound concentrations: 100 nM and 1000 nM (sheet 'Samples'), CATDS: 6.1777236356659101E-3",1950 nM
CC(=O)N[C@@H](Cc1ccc(OP(=O)(O)O)cc1)C(=O)N[C@H]1CCC(=O)N2CCC[C@@H](C(=O)NCc3ccc(Cl)cc3)N2C1=O [RO0325308-000],potency estimated from few doses,[12],1550 nM
same,potency estimated from few doses,[13],1610 nM
NC(=O)c1cc(-c2ccccc2)cc2c(C3CCNCC3)c[nH]c12 [GSK301362A],potency estimated from few doses,[1]; [20],1630 nM
Cc1n[nH]c2cc(Nc3ccnc(Nc4cccc(CN5CCOCC5)c4)n3)ccc12 [GW682569X],potency estimated from few doses,"[14]; compound concentrations: 100 nM and 1000 nM (sheet 'Samples'), CATDS: 0.113560287008428",891 nM
CCn1c(-c2cccnc2O)nc2cnccc21 [SB-736715],potency estimated from few doses,"[3]; compound concentrations: 100 nM and 1000 nM (sheet 'Samples'), CATDS: 1.9794934428915799E-2",767 nM
same,potency estimated from few doses,"[15]; compound concentrations: 100 nM and 1000 nM (sheet 'Samples'), CATDS: 1.2439318728053501E-2",1990 nM
same,potency estimated from few doses,[9]; CATDS: 1.4378257714361201E-2,1420 nM
same,potency estimated from few doses,"[16]; compound concentrations: 100 nM and 1000 nM (sheet 'Samples'), CATDS: 2.4342706030032701E-2",547 nM
same,potency estimated from few doses,[10]; CATDS: 9.1944344631326697E-2,91.6 nM
same,potency estimated from few doses,"[11]; compound concentrations: 100 nM and 1000 nM (sheet 'Samples'), CATDS: 1.5814183064690599E-2",1160 nM
CS(=O)(=O)CCn1c(=O)c(Oc2ccc(F)cc2F)cc2cnc(NC3CCOCC3)nc21 [RO5027956-000],potency estimated from few doses,[12],1540 nM
same,potency estimated from few doses,[17],724 nM
same,potency estimated from few doses,[18],2330 nM
O=C1N=C(NCc2cccs2)O/C1=C\c1ccc2ncccc2c1 [RO4624208-000],potency estimated from few doses,[10]; CATDS: 5.5474832594148302E-2,936 nM
CCn1c(-c2nonc2N)nc2c(C#CC(C)(C)O)nc(O[C@@H](CN)c3ccccc3)cc21.O=C(O)C(F)(F)F [GSK1007102B],potency estimated from few doses,[2]; [20],952 nM
same,potency estimated from few doses,[3]; [20],191 nM
same,potency estimated from few doses,[4]; [20],9.31 nM
CNCC#Cc1c(F)ccc2c1/C(=C/c1[nH]ccc1OC)C(=O)N2.Cl [RO0281601-001],potency estimated from few doses,"[19]; compound concentrations: 100 nM and 1000 nM (sheet 'Samples'), CATDS: 2.2639550880060699E-2",1700 nM
c1cnn2ncc(-c3ccnc(Nc4ccc5c(c4)OCCO5)n3)c2c1 [GW806290X],potency estimated from few doses,"[15]; compound concentrations: 100 nM and 1000 nM (sheet 'Samples'), CATDS: 6.9114282023058901E-2",99.5 nM
same,potency estimated from few doses,"[19]; compound concentrations: 100 nM and 1000 nM (sheet 'Samples'), CATDS: 0.106713874587666",50.6 nM
same,potency estimated from few doses,"[14]; compound concentrations: 100 nM and 1000 nM (sheet 'Samples'), CATDS: 6.1295123324086299E-2",123 nM
COc1cc[nH]c1/C=C1\C(=O)Nc2ccc(F)c(C#CC3(O)CCNCC3)c21.Cl [RO0282986-001],potency estimated from few doses,[6]; CATDS: 1.01827981772752E-2,1230 nM
same,potency estimated from few doses,[7]; CATDS: 1.26412371427807E-2,615 nM
same,potency estimated from few doses,"[15]; compound concentrations: 100 nM and 1000 nM (sheet 'Samples'), CATDS: 1.1942255869273499E-2",724 nM
same,potency estimated from few doses,"[19]; compound concentrations: 100 nM and 1000 nM (sheet 'Samples'), CATDS: 1.28060195349982E-2",593 nM
same,potency estimated from few doses,"[1]; compound concentrations: 100 nM and 1000 nM (sheet 'Samples'), CATDS: 1.1337273569473399E-2",850 nM
same,potency estimated from few doses,"[11]; compound concentrations: 100 nM and 1000 nM (sheet 'Samples'), CATDS: 9.4369633718921209E-3",1690 nM
O=C(O)C(F)(F)F.O=c1[nH]ccc2nc(N[C@@H]3CCNC3)nc(Nc3cc(Cl)cc(Cl)c3)c12 [GSK2188764A],potency estimated from few doses,[3]; [20],556 nM
CN(C)CC(O)COc1ccc(Nc2nccc(-c3cnn4nc(N5CCOCC5)ccc34)n2)cc1 (stereo not shown) [GW767488X],potency estimated from few doses,[15]; [20],534 nM
same,potency estimated from few doses,[19]; [20],1720 nM
same,potency estimated from few doses,[14]; [20],215 nM
same,potency estimated from few doses,[11]; [20],2040 nM
same,potency estimated from few doses,[13],793 nM
CCN(CC)Cc1ccc(Nc2nccc(-c3cnn4ncccc34)n2)cc1 [GW780056X],potency estimated from few doses,"[15]; compound concentrations: 100 nM and 1000 nM (sheet 'Samples'), CATDS: 0.168116243338059",19.4 nM
same,potency estimated from few doses,"[19]; compound concentrations: 100 nM and 1000 nM (sheet 'Samples'), CATDS: 2.9886591978346599E-2",433 nM
same,potency estimated from few doses,"[1]; compound concentrations: 100 nM and 1000 nM (sheet 'Samples'), CATDS: 2.40786043408843E-2",746 nM
CN(C)CCNC(=O)Nc1ccc(N(C)c2ccnc(Nc3ccc(CS(C)(=O)=O)cc3)n2)cc1.Cl [GW830900A],potency estimated from few doses,[1]; [20],1330 nM
same,potency estimated from few doses,[14]; [20],1550 nM
same,potency estimated from few doses,[11]; [20],2150 nM
Cl.Cl.NC(CNC(=O)c1cc(Br)c(-c2ccnc3[nH]ccc23)s1)c1ccccc1.NC(CNC(=O)c1cc(Br)c(-c2ccnc3[nH]ccc23)s1)c1ccccc1 (stereo not shown) [GSK1322949A],potency estimated from few doses,"[3]; compound concentrations: 100 nM and 1000 nM (sheet 'Samples'), CATDS: 3.2590652290340097E-2",1010 nM
same,potency estimated from few doses,"[19]; compound concentrations: 100 nM and 1000 nM (sheet 'Samples'), CATDS: 2.9774635875568601E-2",1230 nM
same,potency estimated from few doses,"[4]; compound concentrations: 100 nM and 1000 nM (sheet 'Samples'), CATDS: 7.4482262143184694E-2",247 nM
same,potency estimated from few doses,[5]; CATDS: 9.3197598269089799E-2,181 nM
CNc1cc(-c2ccc3c(N)n[nH]c3c2)nc(N)n1 [GSK2224810A],potency estimated from few doses,[16]; [20],475 nM
c1ccc(-c2n[nH]cc2Nc2ccnc3ccccc23)nc1 [GW694077X],potency estimated from few doses,[5]; CATDS: 2.4219369604879502E-2,1650 nM
same,potency estimated from few doses,"[14]; compound concentrations: 100 nM and 1000 nM (sheet 'Samples'), CATDS: 2.8342721884761699E-2",940 nM
CN(c1ccc(NC(=O)NCCN2CCOCC2)cc1)c1ccnc(Nc2ccc(CS(C)(=O)=O)cc2)n1.Cl [GW830365A],potency estimated from few doses,"[14]; compound concentrations: 100 nM and 1000 nM (sheet 'Samples'), CATDS: 5.51715170179801E-2",958 nM
CCn1c(-c2nonc2N)nc2cncc(C(=O)N3CC[C@H](N)C3)c21.Cl [SB-772077-B],potency estimated from few doses,[2]; [20],1170 nM
same,potency estimated from few doses,[4]; [20],95.9 nM
